# In the supplement of paper PMC10338343:
# ± gives the standard deviation.
# Tested on: EfPiwi piRISC loaded with piRNA #1 (26 nt)
# Assay: pre-steady-state target cleavage rate (min^-1); auxiliary factor: 500 nM Ephydatia muelleri Gtsf1; guide: piRNA #1 5'p-UGAGGUAGUAGGUUGUAUAGUAUCCA; MIWI and MILI are mouse PIWI proteins and EfPiwi is from a freshwater sponge; tags in brackets are library labels; higher = faster piRNA-guided slicing of the target
# Method in brief: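 Three pooled Cleave-'n-Seq trials supplied the data, with k3 capped at 0.0001 min^-1. In each, […] transcribed, DNA-blocked target RNA library and 1 nM active affinity-purified piRISC with one synthetic guide reacted in HEPES–potassium acetate buffer at 33 °C for 0–8 or 0–960 min, with or without 500 nM GTSF1 partner protein. Uncleaved targets were sequenced and normalised to depth and to weakly complementary targets. A burst-and-steady-state fit provided the pre-steady-state cleavage rate.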
row,Sequence,pre-steady-state target cleavage rate
1,GGAGAGGAUACUAUACAACGUACUAGCUCA,0.0029 ± 0.0015
2,GGAGACCAAACUAUACAACCUACUACCACA,0.00528 ± 0.0044
3,GGAGACCAUACUAUACAACGUACUUCCUCA,0.00544 ± 0.0032
4,GGAGACCAUACUAUACUAACCUACUACCUCA,0.0042 ± 0.0031
5,GGAGUGGAUACUAACAACCUACUACCUCA,0.00566 ± 0.0038
6,GGAGAGGAUACUAUACAACCUAGUACGUCA,0.0044 ± 0.0019
7,GGAGUUGAUACUAUACAACCUACUACCUCA,0.193 ± 0.06
8,GGAGACGACUACUAUACAACCUACUACCUCA,0.01 ± 0.0046
9,GGAGAGGAUACUAUACAACCUUCUAGCUCA,0.00404 ± 0.0021
10,GGAGUGGAUUCUAUACAACGUACUACCUCA,0.00313 ± 0.0019
11,GGAGUGGAUACUAUACAACCUACUAGGACA,0.00314 ± 0.0029
12,GGAGACGUUACUAUACAACCUACUACCUGA,0.00573 ± 0.0022
13,GGAGUGGAUACUAUACAACCUAGAUCCUCA,0.00311 ± 0.0016
14,GGAGUGGAUACUAUACUAGCUACUACCUCA,0.0081 ± 0.0031
15,GGAGACCUAACUAUACAACCUUCUACCUGA,0.00465 ± 0.0036
16,GGAGUGGAUACUAUACAACCUACAACCACA,0.00247 ± 0.0019
17,GGAGACGAUACUAUACAACCUUCUUCCUCA,0.0037 ± 0.0019
18,GGAGAGGAUACUAUAGAACCUACUACCUCA,0.00475 ± 0.0023
19,GGAGAGGAUACUAUACAACCUACUACCUCC [g2:g25:cont:t1C],0.12 ± 0.046
20,GGAGACCAUACUAUACAACCCUACUACCUCA,0.00693 ± 0.0035

row,Sequence,pre-steady-state target cleavage rate
1,GGAGACCAUACUAUACAACCUACUAGCUGA,0.00669 ± 0.0037
2,GGAGUGGAUACUAUACAAUCCUACUACCUCA,0.0124 ± 0.0065
3,GGAGACCUAUGAAUACAACCUACAUGCUCA,< 0.0001
4,GGAGACCAUACUAUACAACGUAGUACCUCA,0.00264 ± 0.0023
5,GGAGAGCAUACUAUUCAACCUACUACCUCA,0.00555 ± 0.0041
6,GGAGUGGAUACUAUACAACCUAGUACCACA,0.0035 ± 0.0016
7,GGAGACGAUACUAUACAUCCUUCUACCUCA,0.00356 ± 0.0021
8,GGAGACGAUAGUAUACAACCUACUACGUCA,0.0019 ± 0.0015
9,GGAGAGGAUACUAUACAACCAAGUACCUCA,0.00282 ± 0.002
10,GGAGACCUAACUAUACAACCUACUACCUA,0.0706 ± 0.025
11,GGAGUGCAAACUAUACAACCUACUACCUCA,0.00676 ± 0.0044
12,GGAGAGGAUACUAAACAACCAACUACCUCA,0.00246 ± 0.0017
13,GGAGACCAUACUAUACAGACCUACUACCUCA,0.0137 ± 0.0061
14,GGAGACCUAACUAUACAACCACUACCUCA,0.00546 ± 0.0044
15,GGAGUGGAUACUAUACAACCUUCUAGCUCA,0.00376 ± 0.0018
16,GGAGAGGUUACUAUACAACCUACUAGCUCA,0.00306 ± 0.0015
17,GGAGAGGAUACUAUUCAACCUAGUACCUCA,0.00256 ± 0.0017
18,GGAGACCUUACUAUACAACCCUACUACCUCA,0.00411 ± 0.0037
19,GGAGAGGAUACUAUACAACCUACUAGCUGA,0.00408 ± 0.002
20,GGAGUGGAUACUAUACAACCUACUCCUCA,0.00475 ± 0.0027
